Drawing on PubChem BioAssay (Tox21), this text covers Potency for 40 compounds.

Inconclusive results are not listed. Where a call stands in place of a potency, no number is given. Calls of active or inactive are those of the source. The call rests on the fitted dose curve; in most records, active means well fitted cell-killing curve with a large enough effect in the repeat runs; inconclusive means weak or mixed curves; inactive means flat fitted curve, though single readings scatter.
Potency means the concentration at half of the fitted maximal effect.

The nature of the assay: qHTS assay to identify small molecule antagonists of the TGF-beta/Smad signaling pathway - cell viability counter screen (AID 1346824). Further: nearly all actives have a fitted effect of over 50% in size. As to conditions: SBE-bla HEK293T viability, CellTiter-Glo luminescence; series mostly up to 76.8 µM. An excerpt: U.S. Tox21 Program National Center for Advancing Translational Sciences [NCATS] NIH Chemical Genomics Center [NCGC] U.S. Environmental Protection Agency [EPA] National Institutes of Environmental Health Sciences [NIEHS] National Toxicology Program [NTP] U.S. Food and Drug Administration [FDA] Tox21 Assay Overview: Transforming growth factor beta (TGF-beta) superfamily consists of a large number of structurally related dimeric proteins that act as hormones or local mediators in regulating a wide range of biological functions. This superfamily includes TGF-betas themselves, the bone morphogenetic proteins (BMPs) and the activins. These ligands induce oligomerization of serine/threonine receptor kinases and phosphorylate the cytoplasmic signaling molecules of Smad protein family. CellSensor SBE-bla HEK 293T cell line (Life Technologies, Carlsbad, CA), responsive to TGF-beta was used to screen Tox21 10K compound library for identification of agonists/antagonists of the Smad signaling pathway. This cell line contains a beta-lactamase reporter gene under control of the Smad binding element (SBE) stably integrated into HEK 293T cells. Also cytotoxicity of the compounds was tested in parallel by measuring the cell viability using CellTiter-Glo assay system in the same wells.
Tox21 Assay Protocol Summary: SBE-bla HEK 293T cells were dispensed at 4,000/well in 5 uL of assay medium into black wall/clear-bottom 1536-well plates using a Multidrop Combi (ThermoFisher Scientific, Waltham, MA) dispenser. After the assay plates were incubated at 37 C and 5% CO2 for an overnight, 23 nL of compounds dissolved in DMSO, positive controls or DMSO only was transferred to the assay plate by a Pintool station (Kalypsys, San Diego, CA). Compound transfer was followed by the addition of 1 uL of 0.25 ng/mL TGF-beta1 or assay buffer using two separate tips of Flying Reagent Dispenser (FRD, Aurora Discovery, San Diego, CA). The assay plates were incubated at 37 C and 5% CO2 for 5 hr. One uL of LiveBLAzer B/G FRET substrate (Life Technologies) was added using a Flying Reagent Dispenser (FRD, Aurora Discovery, San Diego, CA) and the plates were incubated at room temperature for 2 hr. Fluorescence intensity (405 nm excitation, 460 nm and 530 nm emissions) was measured using an Envision plate reader (PerkinElmer, Shelton, CT). For cytotoxicity read, 4 uL of CellTiter-Glo reagent (Promega Corporation, Madison, WI) was added to each well of the assay plates using FRD. After 30 min incubation at room temperature, the luminescence intensity was measured using ViewLux plate reader (PerkinElmer).
Take `C=Cc1ccccc1C=C`: the Potency entry was “inactive”.

As to `CCCCCc1ccc(Cl)cc1`, the Potency entry was “inactive”.

For `CCC(CC)C(C)CCOC(C)=O` (stereo not given), the Potency result was “inactive”.

As to `Oc1c(I)cc(Cl)c2cccnc12`, the Potency result is “inactive”.

As for `OC[C@@H](O)[C@@H](O)CO`, the Potency entry was “inactive”.

On to `CCC(=O)OC(=O)CC`, for which the Potency entry was “inactive”.

Turning to `O=C(O)CCN(C1(C(=O)NO)CCCC1)S(=O)(=O)c1ccc(Oc2ccc(F)cc2)cc1`, the Potency entry is “inactive”.

Consider `CCCCCCCC`, for which the Potency entry is “inactive”.

Take `Cc1c(C)c([N+](=O)[O-])c(C(C)(C)C)c([N+](=O)[O-])c1C`: the Potency entry was “inactive”.

On to `Cc1c(C)c2c(c(C)c1OC(=O)c1cccnc1)CC[C@@](C)(CCC[C@H](C)CCC[C@H](C)CCCC(C)C)O2`, for which the Potency result is “inactive”.

With `O=C(/C=C/c1ccc(O)c(O)c1)O[C@@H](C(=O)O)[C@@H](OC(=O)/C=C/c1ccc(O)c(O)c1)C(=O)O`, the Potency result was “inactive”.

For `Cc1cc(C(C#N)c2ccc(Cl)cc2)c(Cl)cc1NC(=O)c1cc(I)cc(I)c1O` (stereo not given), the Potency result is “inactive”.

With `C=C(C)c1cccc(C(=C)C)c1`, the Potency result was “inactive”.

In the case of `Cc1cc(C)c(/C=C2\C(=O)Nc3ccccc32)[nH]1`, the Potency result is “inactive”.

`ClCCl`: the Potency entry was “inactive”.

As for `Cc1nc(-c2ccc(Cl)cc2)oc1COC(C)(C)C(=O)O`, the Potency entry is “inactive”.

In the case of `C#C[C@]1(OC(C)=O)CC[C@H]2[C@@H]3CCC4=C/C(=N/O)CC[C@@H]4[C@H]3CC[C@@]21CC`, the Potency entry was “inactive”.

Regarding `COc1c(C)c2c(c(O)c1C/C=C(\C)CCC(=O)OCCN1CCOCC1)C(=O)OC2`, the Potency result is “inactive”.

Regarding `COc1ccc(-c2coc3cc(O)ccc3c2=O)cc1`, the Potency result is “inactive”.

In the case of `O=c1c(O)c(-c2ccc(O)cc2O)oc2cc(O)cc(O)c12`, the Potency result was “inactive”.

Take `Fc1ccc(C(c2ccc(F)cc2)N2CCNCC2)cc1`: the Potency result was “inactive”.

For the compound `CCCc1ccc(OCC(=O)N2CCN(C(=O)COc3ccc(CCC)cc3OC)CC2)c(OC)c1`, the Potency result was “inactive”.

Regarding `C1CCC(SSC2CCCCC2)CC1`, the Potency entry was “inactive”.

`CC(C(=O)O)c1ccc2c(c1)[nH]c1ccc(Cl)cc12` (stereo not given): the Potency entry is “inactive”.

For `Nc1ccc(C(=O)O)c(O)c1`, the Potency result is “inactive”.

For `COC1=C(OC)C(=O)C(CCCCCCCCCCO)=C(C)C1=O`, the Potency result was “inactive”.

As for `O=S(=O)(O)c1ccccc1/C=C/c1ccc(-c2ccc(/C=C/c3ccccc3S(=O)(=O)O)cc2)cc1`, the Potency entry is “inactive”.

As for `CN1CCC[C@@H]1CCO[C@](C)(c1ccccc1)c1ccc(Cl)cc1`, the Potency entry was “inactive”.

Take `CCN(CC)c1ccc2c(-c3ccc(S(=O)(=O)O)cc3S(=O)(=O)[O-])c3ccc(=[N+](CC)CC)cc-3oc2c1`: the Potency entry was “inactive”.

`CCCCCCCCCCCCCCCC[N+](C)(C)CC`: the Potency was 43.8 µM (active).

Turning to `Nc1cc(Cl)c(O)c(Cl)c1`, the Potency result is “inactive”.

On to `C=Cc1cccc(C)c1`, for which the Potency result was “inactive”.

As to `COC(=O)Nc1nc2ccc(C(=O)c3ccccc3)cc2[nH]1`, the Potency entry was “inactive”.

Take `CCCNCCC`: the Potency result was “inactive”.

Turning to `CC1=CCC(=C(C)C)CC1`, the Potency entry is “inactive”.

Consider `CCCCCCCC/C=C\CCCCCCCCN`, for which the Potency result was “inactive”.

For the compound `Nc1nc(N)nc(-c2cc(Cl)ccc2Cl)n1`, the Potency result is “inactive”.

`C=C(C)C(=O)OCCCCCCCCCC`: the Potency result is “inactive”.

For `COC(C)=O`, the Potency result is “inactive”.

As to `CCC(C)[O-].CCC(C)[O-].CCOC(=O)/C=C(/C)[O-].[Al+3]`, the Potency result was “inactive”.
